Results on one molecule are retold here after PubChem BioAssay (EPA / NIEHS).

Results filed as inconclusive are left out. Active and inactive are the calls of the source. The calls were made as follows, unless noted: active = hit-call score of the fitted dose curve at least 0.9, where 1 is the maximum; inactive = score below 0.9.

Experiment [1] can be described thus: CCTE_Shafer_MEA_dev_firing_rate_mean: CCTE's Neural Network Formation Assay for Mean Firing Rate, Shafer Lab (AID 2284031).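 Also: curve fitted for loss of firing so AC50 reflects decreased mean firing rate.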 The procedure, abridged: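 Spike frequency (spikes/recording length, averaged over active electrodes) was recorded on days 5, 7, 9 and 12 and collapsed to AUC; rat cortical cultures received compound continuously over 12 days of network development.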

Experiment [2] in a line: CCTE_Shafer_MEA_dev_per_burst_spike_percent: CCTE's Neural Network Formation Assay for Percent of Spikes in a Burst, Shafer Lab (AID 2284032).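 Also: fitted as a decrease in burst spike percentage below DMSO baseline.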 The essentials: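 Value is trapezoidal AUC over recordings on days 5, 7, 9 and 12 of the well-mean fraction of spikes falling in single-electrode bursts; rat cortical cultures exposed continuously from plating, treatment renewed DIV 5 and 9, fitted downward against DMSO.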

Experiment [3] can be described thus: CCTE_Shafer_MEA_dev_active_electrodes_number: CCTE's Neural Network Formation Assay for Number of Active Electrodes, Shafer Lab (AID 2284040; active = hit-call score of the fitted dose curve at least 0.9, where 1 is the maximum;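 also: potency for loss of active electrodes versus DMSO so lower counts are hits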). The procedure, abridged: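 Counts electrodes per well firing at least 5 spikes/min, recorded on days 5, 7, 9 and 12 in rat cortical cultures dosed continuously from plating (treatment refreshed DIV 5, 9). Value is the area under the curve over recordings, fitted downward relative to DMSO.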

Experiment [4] is described as follows: CCTE_Shafer_MEA_dev_burst_rate: CCTE's Neural Network Formation Assay for Burst Rate, Shafer Lab (AID 2284042).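 Also: potency for loss of burst rate below DMSO control.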 The essentials:
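Developmental network assay measuring how 12-day exposure of rat cortical neuron cultures alters bursting on extracellular MEA recordings. Values are AUC of well-mean burst rate across four recording days, relative to DMSO vehicle.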

Experiment [5] in a line: CCTE_Shafer_MEA_dev_bursting_electrodes_number: CCTE's Neural Network Formation Assay for Number of Bursting Electrodes, Shafer Lab (AID 2284043; active = hit-call score of the fitted dose curve at least 0.9, where 1 is the maximum;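 also: potency is for loss of bursting electrodes relative to DMSO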). The procedure, abridged: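 Number of electrodes reaching ≥1 burst every 2 min was recorded at DIV 5, 7, 9 and 12 and collapsed as trapezoidal area under the curve. Cultures were rat cortical neurons on MEA plates, dosed continuously from plating with medium and treatment refreshed on DIV 5 and 9.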

Experiment [6] in a line: CCTE_Shafer_MEA_dev_burst_duration_mean: CCTE's Neural Network Formation Assay for Mean Burst Duration, Shafer Lab (AID 2284045). The procedure, abridged:
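Mean single-electrode burst duration (first to last spike), averaged over bursting electrodes per well, then integrated as area-under-curve across recordings at days 5, 7, 9 and 12. Rat cortical cultures on MEAs, compound present from plating, refreshed at feeds.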

Experiment [7] in a line: CCTE_Shafer_MEA_dev_interburst_interval_mean: CCTE's Neural Network Formation Assay for Mean Interburst Interval, Shafer Lab (AID 2284046).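 Also: well-mean interburst interval of bursting electrodes as AUC over four recording days; curve fitted for decrease in interburst interval relative to DMSO.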 The procedure, abridged:
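Network formation assay in primary rat cortical cultures, exposed from DIV 0 to 12. Mean interburst interval per well, integrated as AUC over four recordings.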

The nature of experiment [8]: CCTE_Shafer_MEA_dev_inter_network_spike_interval_mean: CCTE's Neural Network Formation Assay for Mean Inter-network Spike Interval, Shafer Lab (AID 2284047).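 Also: potency for a decrease in mean inter-network spike interval below DMSO.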 The essentials:
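Compound was given at plating to primary rat cortical neurons and renewed with full medium changes on DIV 5 and 9. Extracellular activity was recorded on days 5, 7, 9, 12; AUC values were fitted for loss relative to DMSO control.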

Experiment [9] in a line: CCTE_Shafer_MEA_dev_network_spike_number: CCTE's Neural Network Formation Assay for Number of Network Spikes, Shafer Lab (AID 2284048).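 Also: synchronized bursts across electrodes counted on days 5 7 9 12 and integrated as AUC; fit as a loss of signal meaning fewer network spikes than DMSO.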 The essentials: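 Number of network spikes (coordinated firing across electrodes) recorded on days 5, 7, 9 and 12 and summarised as area under the curve. Rat cortical cultures on MEA, continuous compound exposure with full medium/treatment exchange at DIV 5 and 9.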

Experiment [10] can be described thus: CCTE_Shafer_MEA_dev_network_spike_peak: CCTE's Neural Network Formation Assay for Mean Number of Electrodes in Network Spike, Shafer Lab (AID 2284049).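 Also: fitted for loss of signal meaning fewer electrodes in network spikes than DMSO.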 The procedure, abridged:
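Rat cortical primary culture, 1.5 x 10^5 cells/well, 48-well MEA (16 electrodes/well). Dosing day 0 through DIV 12, full media/compound exchange DIV 5, 9. AxIS adaptive spike detection; AUC over days 5/7/9/12; loss-of-signal vs DMSO.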

Experiment [11] in a line: CCTE_Shafer_MEA_dev_spike_duration_mean: CCTE's Neural Network Formation Assay for Mean Spike Duration, Shafer Lab (AID 2284051).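 Also: mean network spike duration pooled as area under curve over DIV 5 to 12 recordings; potency for a decrease in mean network spike duration versus DMSO.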 The procedure, abridged:
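With DMSO as baseline, loss of mean network spike duration was scored from extracellular recordings of rat cortical neurons on MEA plates. Exposure spanned plating to DIV 12; the four recording days were collapsed into one AUC value.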

Experiment [12] can be described thus: CCTE_Shafer_MEA_dev_network_spike_duration_std: CCTE's Neural Network Formation Assay for Standard Deviation of Network Spike Duration, Shafer Lab (AID 2284052).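 Also: hits are decreases in network spike duration SD versus DMSO vehicle.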 The procedure, abridged: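 Developing networks of rat cortical neurons were exposed over twelve days in vitro on 48-well MEA plates. Trapezoidal AUC of recordings (DIV 5–12) was analysed for signal loss relative to DMSO vehicle.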

A short description of experiment [13]: CCTE_Shafer_MEA_dev_per_network_spike_spike_number_mean: CCTE's Neural Network Formation Assay for Mean Number of Spikes in a Network Spike, Shafer Lab (AID 2284053). The essentials: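 First, rat cortical cells (1.5 x 10^5/well) were seeded onto MEA wells; second, dosing began at plating and was refreshed on DIV 5 and 9; finally, network-spike spike counts across DIV 5–12 were summarized as AUC.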

The nature of experiment [14]: CCTE_Shafer_MEA_dev_per_network_spike_spike_percent: CCTE's Neural Network Formation Assay for Percent of Spikes in a Network Spike, Shafer Lab (AID 2284054). The procedure, abridged:
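Metric: fraction of spikes falling in a 0.05 s window at network-spike peaks. Recordings were made on days 5, 7, 9 and 12 and collapsed by trapezoidal AUC. Cultures were rat cortical neurons on MEA plates, dosed continuously from plating, re-dosed at media changes.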

Experiment [15] can be described thus: CCTE_Shafer_MEA_dev_LDH: CCTE's Lactate Dehydrogenase Assay for Cytotoxicity in the Neural Network Formation Assay, Shafer Lab (AID 2284068; active = hit-call score of the fitted dose curve at least 0.9, where 1 is the maximum;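 also: exposure for twelve days from plating with re-dosing on DIV 5 and 9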). The procedure, abridged:
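Developing rat cortical networks on MEA plates are exposed to compound for 12 days from plating. LDH activity is measured spectrophotometrically, with DMSO as baseline.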

A short description of experiment [16]: CCTE_Shafer_MEA_dev_AB: CCTE's Alamar Blue Assay for Cytotoxicity in the Neural Network Formation Assay, Shafer Lab (AID 2284083; active = hit-call score of the fitted dose curve at least 0.9, where 1 is the maximum;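 also: resazurin reduction fluorescence as viability of cultured neurons; twelve days of exposure from plating with re-dosing on DIV 5 and 9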). The essentials: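 Cytotoxicity companion to the developmental MEA: primary rat cortical neurons, 12-day exposure starting day 0, compound refreshed DIV 5 and 9; resazurin fluorescence, fitted against DMSO vehicle.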
A general note: Alamar Blue is a resazurin reagent that responds to reducing activity.

A short description of experiment [17]: CCTE_Shafer_MEA_dev_mutual_information_norm: CCTE's Neural Network Formation Assay for Mutual Information Normalization, Shafer Lab (AID 2284091).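 Also: mutual information between electrodes summarised as area under curve across four recording days; potency is for a decrease in mutual information relative to DMSO.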 The procedure, abridged:
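Shared information across electrodes, tracked on days 5, 7, 9 and 12 of network development and collapsed as trapezoidal area under the curve. Rat cortical cultures were treated continuously from plating, with treatment renewed at feeds on DIV 5 and 9; DMSO baseline, negative-direction fit.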

Experiment [18] can be described thus: IUF_NPC1a_proliferation_area_72hr: Leibniz Research Institute for Environmental Medicine (IUF) 72-hour Neural Progenitor Cell Proliferation Area Assay (NPC1a) (AID 2284208). The essentials: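 Proliferation read as increase in sphere area by phase-contrast imaging over 72 h continuous compound exposure (no renewal) of hNPC spheres grown with EGF/FGF at 37C, 5% CO2. Growth-factor withdrawal served as positive control; DMSO as baseline.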

A short description of experiment [19]: IUF_NPC1_viability_72hr: Viability Assessment at 72 hours in the Leibniz Research Institute for Environmental Medicine (IUF) Neural Progenitor Cell Proliferation Assay (NPC1) (AID 2284209). The essentials:
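Viability was measured by resazurin-to-resorufin fluorescence (alamar blue) after 72 h of continuous exposure without compound renewal. Each well held one hNPC sphere (gestational week 16-19 fetal cortex, 0.25-0.35 mm) cultured in EGF/FGF proliferation medium at 37C and pH 7.2-7.6.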

A short description of experiment [20]: CCTE_Mundy_HCI_Cortical_Synap_Neur_Matur_NeuriteSpotCountPerNeuriteLength: CCTE's Synaptogenesis and Neurite Maturation Assay in rat cortical cells for Neurite Spot Count per Neurite Length, Mundy Lab (AID 2284210). The procedure, abridged: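 Synaptophysin spots per unit neurite length, measured by automated imaging of MAP2/synaptophysin/Hoechst-stained neurons. Cultures from rat cortex received chemical at DIV 7 with media change through DIV 12; glial growth arrested by AraC at DIV 5; DMSO baseline.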

Experiment [21] can be described thus: CCTE_Mundy_HCI_Cortical_Synap_Neur_Matur_BPCount: CCTE's Synaptogenesis and Neurite Maturation Assay in rat cortical cells for Branch Point Count, Mundy Lab (AID 2284211). The procedure, abridged: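 HCI read-out of branch points from MAP2/synaptophysin/Hoechst immunofluorescence; rat cortical cultures, AraC DIV 5, dosing DIV 7, fixed DIV 12; fit in positive direction vs DMSO baseline.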

The nature of experiment [22]: CCTE_Mundy_HCI_Cortical_NOG_NeuriteCount: CCTE's Neurite Outgrowth Assay in rat cortical cells for Neurite Count, Mundy Lab (AID 2284212).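 Also: cells fixed about two days after chemical exposure began.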 The essentials:
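Rat cortical primary cells; compound added 2 h post-plating, 1/10 dilution of working solution. Anti-betaIII-tubulin/AF488 ICC; ArrayScan neurite count vs DMSO.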

The nature of experiment [23]: CCTE_Mundy_HCI_Cortical_NOG_NeuriteLength: CCTE's Neurite Outgrowth Assay in rat cortical cells for Neurite Length, Mundy Lab (AID 2284213).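 Also: neurites imaged about 48 to 50 h after chemical exposure began.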 The procedure, abridged:
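First, rat primary cortical cells were plated and, 2 h later, given test chemical as a 1/10 dilution. Finally, βIII-tubulin immunostaining enabled automated imaging of neurite length.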

In general, AC50 refers to the concentration at which the activity in the assay is half-maximal.

Turning to `CC1(C)C(C=C(Cl)c2ccc(Cl)cc2)C1C(=O)OC(C#N)c1ccc(F)c(Oc2ccccc2)c1` (stereo not drawn), the AC50 is 4.24 µM (active) in experiment [1]; 13 µM (active) in [2]; 12.8 µM (active) in experiment [3]; 9.91 µM (active) in experiment [4]; 12.9 µM (active) in [5]; 13.6 µM (active) in experiment [7]. For the same molecule, the AC50 was 4.11 µM (active) in experiment [8]; 14.4 µM (active) in experiment [9]; 13.1 µM (active) in experiment [10]; 5.21 µM (active) in [11]; 6.89 µM (active) in experiment [12]; 6.7 µM (active) in experiment [13]. Further, the AC50 in [14] was 23.3 µM (active); in experiment [15], 14.3 µM (active); in [16] it was 17.1 µM (active); in experiment [17], 5.42 µM (active); in experiment [21], 50 µM (active); in experiment [22], 39.1 µM (active). The AC50 in experiment [23] is 50 µM (active). Also, the call in [6], in [18], in experiment [19] and in experiment [20] was inactive.
